Experimental data published in the supplement of paper PMC6555819.

How the values were obtained:
Assay in all cases: PBM binding z-score (relative to random genomic background probes); higher = stronger binding; sequences stand for … in GC…GCGATTGACAGCGTAGAATGAAGG
[1] = tested on: RARb homodimer (NR concentration 270 nM)
Procedure, shortened: (§1)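 For binding z-scores, the reference was random background probes on custom Agilent 4×180K protein-binding microarrays. These arrays were incubated 1 h with ligand-free nuclear receptor dimers in PBS pH 7.4, 2% milk, 0.02% Triton X-100, 1 mM DTT, 0.2 mg/mL BSA and 0.4 mg/ml salmon testes DNA. Fluorescence was scanned after antibody detection of each partner (one per run) and regression-normalized.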

[2] = tested on: RARg:RXRa (NR concentration 270 nM, RXRa partner concentration 90 nM)
Procedure, shortened: as §1

[3] = tested on: RARg homodimer (NR concentration 270 nM)
Procedure, shortened: as §1

[4] = tested on: RXRa DBDmut IVT, anti-RXR (DBD mutation: RXRa K156A/R161A, NR concentration 90 nM)
Procedure, shortened: as §1

[5] = tested on: RXRa homodimer (NR concentration 180 nM)
Procedure, shortened: as §1

[6] = tested on: THRa:RXRa (NR concentration 90 nM, RXRa partner concentration 90 nM)
Procedure, shortened: as §1

[7] = tested on: THRa homodimer (NR concentration 90 nM)
Procedure, shortened: as §1

[8] = tested on: VDR homodimer (NR concentration 270 nM)
Procedure, shortened: as §1

Row | Sequence | PBM binding z-score [1] | PBM binding z-score [2] | PBM binding z-score [3] | PBM binding z-score [4] | PBM binding z-score [5] | PBM binding z-score [6] | PBM binding z-score [7] | PBM binding z-score [8]
1 | GCTGCTAGGTCAGTTTGGTCAGCTAACGGGTACG | 2.43 | 2.29 | 3.29 | 0.863 | 0.8 | 1.36 | 0.147 | 0.564
2 | TCTGCTAGGTCAGTTGGTCAGCCAACGAGCTGCC | 2.3 | 2.84 | 3.3 | 0.162 | 0.782 | 1.06 | -0.436 | -0.81
3 | AGAATGAGGTTATAAAGATCAGGGAATTGCGGTC | 0.868 | 1.15 | 0.986 | 1.35 | 1.92 | 2.14 | 0.473 | 1.01
4 | CATACTGGGCCAAAAAGGTCATTGATGCCGATAA | 4.48 | 4.89 | 4.82 | 1.25 | 5.11 | 3.14 | 0.641 | 3.14
5 | CCTCGGAGCACAGAAGGTCAGAGCTGTCCGCTTT | 3.08 | 2.63 | 2.37 | 0.0874 | 2.3 | 3.13 | -0.478 | -0.376
6 | ACTAGCAGGCCAAGGGTCAGTCAAGATTAGTCCG | 3.52 | 3.02 | 2.76 | 0.119 | 2.52 | 1.75 | -0.147 | 0.29
7 | ATCTCTAGGTAAGGCTCAGTTCAGTGAAGAACGC | 0.805 | 0.0838 | -0.0338 | 0.317 | -0.0677 | 0.831 | 0.732 | 1.36
